Assay results reported in PubChem BioAssay AID1159580 (chemical genetic matrix, 2015).
Screen size: about 5,500 compounds; about 2,000 (36%) were called active. Not shown: some 18% with an inconclusive outcome. Cut-off read from the data, not from the text of the source: active = normalized growth mostly below about 0.91 (no sharp cut-off); inconclusive = no clear call, values can overlap the other calls; inactive = mostly above about 0.92. Some of the results follow.

Test: chemical genetic growth profiling, strain panel (AID 1159580);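 note: tested at 20 µM; growth read once vehicle control cultures reached saturation at 30 °C; 1 = growth at the plate median or of vehicle wells; lower values mean less growth of the strain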
Settings: growth OD

Measured: normalized growth

CC(C)[C@@H]1CC[C@@H](C)CC1=O
inactive: S. cerevisiae deletion strains, locus YJR066W, strain TOR1, stronger effect = lower value 0.94 | S. cerevisiae deletion strains, locus YJR075W, strain HOC1, stronger effect = lower value 1.02 | S. cerevisiae deletion strains, locus YKL009W, strain mrt4, stronger effect = lower value 1.01 | S. cerevisiae deletion strains, locus YKL068W, stronger effect = lower value 1.02 | S. cerevisiae deletion strains, locus YKL085W, strain MDH1 (second series), stronger effect = lower value 0.999 | S. cerevisiae deletion strains, locus YKL085W, strain MDH1, stronger effect = lower value 0.999 | S. cerevisiae deletion strains, locus YKL160W, strain elf1, stronger effect = lower value 0.981 | S. cerevisiae deletion strains, locus YKR001C, strain vps1, stronger effect = lower value 0.991 | S. cerevisiae deletion strains, locus YKR026C, strain gcn3, stronger effect = lower value 0.984 | S. cerevisiae deletion strains, locus YKR091W, strain srl3, stronger effect = lower value 0.991 | S. cerevisiae deletion strains, locus YLL001W, strain dnm1, stronger effect = lower value 0.98 | S. cerevisiae deletion strains, locus YLL026W, stronger effect = lower value 0.985 | S. cerevisiae deletion strains, locus YLL041C, strain sdh2, stronger effect = lower value 0.991 | S. cerevisiae deletion strains, locus YLR027C, strain aat2, stronger effect = lower value 0.979 | S. cerevisiae deletion strains, locus YLR039C, strain RIC1, stronger effect = lower value 1.09 | S. cerevisiae deletion strains, locus YLR058C, strain SHM2, stronger effect = lower value 1.02 | S. cerevisiae deletion strains, locus YLR102C, strain apc9, stronger effect = lower value 0.997 | S. cerevisiae deletion strains, locus YLR113W, strain HOG1, stronger effect = lower value 0.967 | S. cerevisiae deletion strains, locus YLR221C, strain rsa3, stronger effect = lower value 1.01 | S. cerevisiae deletion strains, locus YLR258W, strain gsy2, stronger effect = lower value 0.996 | S. cerevisiae deletion strains, locus YLR262C, strain YPT6 (second series), stronger effect = lower value 0.979 | S. cerevisiae deletion strains, locus YLR262C, strain YPT6, stronger effect = lower value 1.14 | S. cerevisiae deletion strains, locus YLR268W, strain sec22, stronger effect = lower value 1.02 | S. cerevisiae deletion strains, locus YLR320W, strain mms22, stronger effect = lower value 1.01 | S. cerevisiae deletion strains, locus YLR330W, strain CHS5, stronger effect = lower value 1.01 | S. cerevisiae deletion strains, locus YLR342W, strain FKS1 (second series), stronger effect = lower value 1.03 | S. cerevisiae deletion strains, locus YLR342W, strain FKS1, stronger effect = lower value 0.995 | S. cerevisiae deletion strains, locus YLR357W, strain rsc2, stronger effect = lower value 0.998 | S. cerevisiae deletion strains, locus YLR370C, strain arc18, stronger effect = lower value 0.983 | S. cerevisiae deletion strains, locus YLR371W, strain rom2, stronger effect = lower value 1 | S. cerevisiae deletion strains, locus YLR384C, strain iki3, stronger effect = lower value 1.01 | S. cerevisiae deletion strains, locus YLR418C, strain cdc73, stronger effect = lower value 1.01 | S. cerevisiae deletion strains, locus YML016C, strain PPZ1, stronger effect = lower value 1.01 | S. cerevisiae deletion strains, locus YML032C, strain rad52, stronger effect = lower value 1.01 | S. cerevisiae deletion strains, locus YML120C, strain ndi1, stronger effect = lower value 0.982 | S. cerevisiae deletion strains, locus YML124C, strain tub3, stronger effect = lower value 0.999 | S. cerevisiae deletion strains, locus YMR058W, strain fet3, stronger effect = lower value 0.989 | S. cerevisiae deletion strains, locus YMR078C, strain ctf18, stronger effect = lower value 1 | S. cerevisiae deletion strains, locus YMR125W, strain sto1, stronger effect = lower value 0.965 | S. cerevisiae deletion strains, locus YMR129W, stronger effect = lower value 1 | S. cerevisiae deletion strains, locus YMR205C, strain PFK2, stronger effect = lower value 1 | S. cerevisiae deletion strains, locus YMR223W, strain ubp8, stronger effect = lower value 1 | S. cerevisiae deletion strains, locus YMR231W, strain pep5, stronger effect = lower value 1 | S. cerevisiae deletion strains, locus YMR263W, strain SAP30, stronger effect = lower value 1.02 | S. cerevisiae deletion strains, locus YMR307W, strain GAS1, stronger effect = lower value 1.02 | S. cerevisiae deletion strains, locus YNL067W, strain RPL9B, stronger effect = lower value 1.03 | S. cerevisiae deletion strains, locus YNL071W, strain lat1, stronger effect = lower value 0.991 | S. cerevisiae deletion strains, locus YNL128W, strain TEP1, stronger effect = lower value 1.02 | S. cerevisiae deletion strains, locus YNL153C, strain GIM3, stronger effect = lower value 1.03 | S. cerevisiae deletion strains, locus YNL183C, strain NPR1, stronger effect = lower value 0.935 | S. cerevisiae deletion strains, locus YNL209W, strain ssb2, stronger effect = lower value 1 | S. cerevisiae deletion strains, locus YNL233W, strain BNI4, stronger effect = lower value 1.04 | S. cerevisiae deletion strains, locus YNL248C, strain rpa49, stronger effect = lower value 0.997 | S. cerevisiae deletion strains, locus YNL250W, strain rad50, stronger effect = lower value 1 | S. cerevisiae deletion strains, locus YNL271C, strain bni1, stronger effect = lower value 1 | S. cerevisiae deletion strains, locus YNL298W, strain CLA4, stronger effect = lower value 0.999 | S. cerevisiae deletion strains, locus YNL307C, strain MCK1, stronger effect = lower value 1.01 | S. cerevisiae deletion strains, locus YNL322C, strain KRE1 (second series), stronger effect = lower value 0.995 | S. cerevisiae deletion strains, locus YNL322C, strain KRE1, stronger effect = lower value 1.01 | S. cerevisiae deletion strains, locus YNR049C, strain mso1, stronger effect = lower value 1 | S. cerevisiae deletion strains, locus YNR052C, strain pop2, stronger effect = lower value 0.991 | S. cerevisiae deletion strains, locus YOL006C, strain TOP1, stronger effect = lower value 1.06 | S. cerevisiae deletion strains, locus YOL012C, strain htz1 0.896 | S. cerevisiae deletion strains, locus YOL147C, strain pex11, stronger effect = lower value 1.01 | S. cerevisiae deletion strains, locus YOR001W, strain rrp6, stronger effect = lower value 1.01 | S. cerevisiae deletion strains, locus YOR061W, strain CKA2, stronger effect = lower value 1.01 | S. cerevisiae deletion strains, locus YOR069W, strain VPS5, stronger effect = lower value 0.999 | S. cerevisiae deletion strains, locus YOR070C, strain gyp1, stronger effect = lower value 0.996 | S. cerevisiae deletion strains, locus YOR080W, strain dia2, stronger effect = lower value 0.99 | S. cerevisiae deletion strains, locus YOR083W, strain WHI5, stronger effect = lower value 0.965 | S. cerevisiae deletion strains, locus YOR106W, strain vam3, stronger effect = lower value 0.98 | S. cerevisiae deletion strains, locus YOR136W, strain idh2, stronger effect = lower value 0.987 | S. cerevisiae deletion strains, locus YOR144C, strain elg1, stronger effect = lower value 1 | S. cerevisiae deletion strains, locus YOR184W, strain ser1, stronger effect = lower value 1.02 | S. cerevisiae deletion strains, locus YOR231W, strain MKK1, stronger effect = lower value 0.955 | S. cerevisiae deletion strains, locus YOR265W, strain rbl2, stronger effect = lower value 0.989 | S. cerevisiae deletion strains, locus YOR270C, strain vph1, stronger effect = lower value 1.01 | S. cerevisiae deletion strains, locus YOR290C, strain snf2, stronger effect = lower value 0.954 | S. cerevisiae deletion strains, locus YOR316C, strain cot1, stronger effect = lower value 1.01 | S. cerevisiae deletion strains, locus YPL051W, strain arl3, stronger effect = lower value 0.998 | S. cerevisiae deletion strains, locus YPL055C, strain LGE1, stronger effect = lower value 1.02 | S. cerevisiae deletion strains, locus YPL078C, strain atp4, stronger effect = lower value 0.969 | S. cerevisiae deletion strains, locus YPL106C, strain sse1, stronger effect = lower value 0.967 | S. cerevisiae deletion strains, locus YPL240C, strain hsp82, stronger effect = lower value 0.996 | S. cerevisiae deletion strains, locus YPL241C, strain CIN2, stronger effect = lower value 1.01 | S. cerevisiae deletion strains, locus YPL256C, strain CLN2, stronger effect = lower value 0.96 | S. cerevisiae deletion strains, locus YPR119W, strain clb2, stronger effect = lower value 1 | S. cerevisiae deletion strains, locus YPR141C, strain kar3, stronger effect = lower value 0.991 | S. cerevisiae deletion strains, locus YPR163C, strain tif3, stronger effect = lower value 1.01 | S. cerevisiae deletion strains, locus YPR167C, strain met16, stronger effect = lower value 0.992 | S. cerevisiae deletion strains, strain wtn01, stronger effect = lower value 0.992 | S. cerevisiae strains, strain wild type, stronger effect = lower value 1.01
